# Data: PubChem BioAssay (NCI)
# The panel holds about 83,000 compounds, 20% with a hit somewhere; the sample as a whole holds those more often.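 Assay: single dose, 48 h. Readout: percent growth (0 = no net growth; negative = cell death). Active: <10.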 Values without a mark were called inactive. Calls of active or inactive are those of the source.
# What was measured:
# Assay in all cases: NCI-60 one-dose screen, 48 h (100 = growth as untreated, 0 = no growth, -100 = all killed)
# Settings in all cases: 10 µM unless noted
# [1] = test system: T-47D breast
# [2] = test system: BT-549 breast
# [3] = test system: MDA-MB-435 melanoma
# [4] = test system: SW-620 colon
# [5] = test system: MCF7 breast
# [6] = test system: HCT-116 colon
# [7] = test system: HCC-2998 colon
# [8] = test system: KM12 colon
SMILES,growth [1],growth [2],growth [3],growth [4],growth [5],growth [6],growth [7],growth [8]
COc1ccc(/C=N/NC(=O)CCN2c3ccccc3Sc3ccccc32)cc1,81.5%,84.8%,8.72% (active),57.4%,42.7%,69.4%,92.3%,53.8%
N#Cc1cnc(NCCc2ccncc2)nc1-n1cnc2ccccc21,54.5%,48.5%,69%,58.8%,64.4%,24.8%,58.5%,25.9%
S=C(Nc1ccc(-c2nc(N3CCOCC3)c3cccn3n2)cc1)Nc1cccnc1,-4.82% (active),32.8%,31.8%,46.7%,20.4%,17.3%,32.9%,28.1%
Oc1ccc(CCn2c(O)c(/C=C3\CN=c4ccccc4=N3)sc2=S)cc1,39.8%,43.8%,70.6%,67.4%,16.7%,55.8%,87.1%,5.46% (active)
O=C(O)c1ccc(-n2cc(/C=N/Nc3ccc(F)cc3)c(-c3cc4ccccc4oc3=O)n2)cc1,63.7%,80%,77.5%,64.5%,66.1%,56.5%,88.3%,77.7%
COc1cccc(/C=C/C(=O)c2cc3c(N)c(C(=O)Nc4ccccc4)sc3nc2C)c1,33%,30.3%,-6.91% (active),0.132% (active),7.88% (active),14.9%,-37% (active),17.6%
CCN(C(=O)N1CCN(c2cc3c(cc2F)c(=O)c(C(=O)O)cn3C2CC2)CC1)c1nc(-c2ccc(Cl)cc2)cs1,22.3%,-8.09% (active),17.9%,18.3%,9.42% (active),9.89% (active),25%,13.1%
O=C(CSc1nc2ccc([N+](=O)[O-])cc2[nH]1)Nc1ccc(F)cc1,16.6%,65.2%,53.1%,86%,62.1%,54.7%,75.7%,64%
CC(=O)Cc1nsc(NC(=O)c2cc(-c3cc(Cl)cc(Cl)c3)oc2C)n1,88.1%,98.1%,101%,101%,97.4%,107%,99.9%,103%
CCOC(=O)c1cc2c(=O)oc3ccccc3c2oc1=O,107%,99.4%,111%,105%,99.8%,109%,102%,110%
OCCCC1CCN(C(Cc2ccccc2)c2ccccc2)CC1 (stereo not drawn),56.9%,79.8%,96.4%,107%,94.6%,83.9%,94.4%,94.7%
COc1cc(N2C(=O)[C@H](O)C2c2ccc(SC)cc2)cc(OC)c1OC (stereo partly drawn),49.2%,-6.32% (active),-39.5% (active),23.7%,13.5%,1.16% (active),26.1%,11.8%
Cc1cc2c([nH]1)CSc1cc(S(=O)(=O)c3ccccc3)c(=O)[nH]c1-2,4.92% [100 µM] (active),-12.2% [100 µM] (active),10.6% [100 µM],23.8% [100 µM],-0.665% [100 µM] (active),1.35% [100 µM] (active),12.4% [100 µM],-37.2% [100 µM] (active)
CCCCN1C(=O)/C(=c2\sc3n(c2=O)C2C(NN=3)N(CC)C(=O)N2CC)c2ccccc21 (stereo not drawn),20.5%,20.6%,-34% (active),28.3%,5.32% (active),3.15% (active),6.49% (active),16.1%
CN(C)CCCC1(c2ccc(F)cc2)OCc2cc(-c3cccc4[nH]ccc34)ccc21 (stereo not drawn),-39.2% (active),73.8%,-42.1% (active),-24.6% (active),-24.1% (active),-64% (active),-30.6% (active),10.3%
O=C(Nc1nc2ccc(F)cc2s1)c1cccnc1Nc1ccc(Cl)cc1,-0.413% (active),31.8%,29.2%,49.8%,17.7%,14.2%,31.1%,31.3%

SMILES,growth [1],growth [2],growth [3],growth [4],growth [5],growth [6],growth [7],growth [8]
Cc1ccc(Cl)cc1Nc1nc(C(F)(F)F)ccc1C(=O)N/N=C/c1cccnc1,32.9%,36.7%,39.5%,22.7%,11.7%,25%,,34.7%
COc1ccc(-c2nc(/C=C3\SC(=NCc4ccccc4)NC3=O)c3ccccn23)cc1,-67% (active),-92.9% (active),-4.34% (active),-55.5% (active),-62.2% (active),-97.2% (active),,-78% (active)
CCOc1nc(-c2ccccc2)cc2c(O)c(C(=O)NN)[nH]c(=O)c12,108%,126%,113%,97.4%,127%,102%,,104%
NC(=O)CCC(C(=O)O)N1C(=O)c2ccc(O)cc2C1=O (stereo not drawn),102%,101%,94%,111%,105%,109%,,103%
Fc1cc(F)cc(C(c2c[nH]c3ccccc23)c2c[nH]c3ccccc23)c1,97%,135%,103%,93%,110%,89.8%,,97.5%
Cc1cc(N)c2cc(NC(=O)/C=C\c3ccccc3Cl)ccc2n1,-58.1% (active),-72.8% (active),-80.5% (active),-91.2% (active),-82.4% (active),-73% (active),,-83.8% (active)
N#Cc1c(NC(=O)c2ccccc2)sc2c1CCC(=O)C2,-24.8% (active),16.2%,2.87% (active),11.6%,4.73% (active),5.81% (active),,8.5% (active)
NC(=O)c1c(NC(=O)c2ccccc2)sc2c1CCC(=O)C2,-9.93% (active),9.17% (active),8.22% (active),15.5%,4.2% (active),8.7% (active),,5.17% (active)
Cc1ccc2c(n1)C(=O)c1[nH]c3ccccc3c1C2=O,23.2%,58.5%,-87.6% (active),48.3%,31.2%,22%,,37%
COc1ccc2[nH]cc(C(c3cc(F)cc(F)c3)c3c[nH]c4ccc(OC)cc34)c2c1,43.1%,183%,93.4%,81.6%,55.4%,52.9%,,83.6%
COc1cc(-c2cc(-c3ccc(N(C)C)cc3)nc(N3CCC(O)CC3)c2C#N)cc(OC)c1OC,8.21% (active),30.6%,-18.5% (active),21.1%,0.557% (active),-38.9% (active),,-0.387% (active)
O=C(Nc1cccc([N+](=O)[O-])c1)c1cc2ccccc2cc1O,3.67% (active),-7.42% (active),-1.29% (active),6.15% (active),-4.92% (active),7.4% (active),,-10.3% (active)
O=C1c2cccc(NCCN=Cc3cc(O)ccc3O)c2C(=O)c2c(NCCN=Cc3cc(O)ccc3O)cccc21,-2.29% (active),41.7%,-5.74% (active),-68.7% (active),-59.6% (active),-17.3% (active),,-71.3% (active)
CCCc1cc(NC)nc(S(=O)(=O)CC)n1,111%,105%,104%,105%,92.1%,100%,,113%
CCn1c(SCC(=O)c2ccc(Br)cc2)nnc1-c1ccncc1,105%,116%,102%,102%,92.6%,105%,,106%
